Experimental data as given in PubChem BioAssay (NCATS).
Records with an inconclusive call do not appear. Where a call stands in place of a potency, no number is given. Active and inactive are the calls of the source. Unless noted, the call rests on the fitted dose curve; in most records, active means well fitted curve in the direction sought with a large enough effect; inconclusive means small, poorly fitted or top-dose-only effect, or another doubt; inactive means no such curve, though single readings can be large; an effect the other way counts as inactive or inconclusive.

What was measured:
[1] = NCATS anti-infectives library activity on HEK293 viability as a counter-qHTS vs the C. elegans viability qHTS (AID 1745854);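 further: HEK293 cells exposed to compounds for 24 hr before the viability read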
Outline: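 Cytotoxicity in human HEK293 cells is measured by ATP-dependent CellTiter-Glo luminescence following a 24 hr incubation with titrated library compounds at 37C. Top final concentration is 41.7 uM.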

[2] = target: Glutathione peroxidase 1 (Homo sapiens) (UniProt P07203); test: Primary qHTS Assay for Inhibitors of Recombinant Selenoprotein Glutathione Peroxidase 1 (GPX1) (AID 1845191); further: nearly all actives have a fitted effect of over 65% in size
Outline: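 GR-coupled assay: compounds preincubated 30 min at room temperature with GPX1, then reaction started with CHP; final 10 nM GPX1, 1 mM GSH, 0.5 mM CHP, 0.5 mM NADPH, 100 nM GR, 0.01% BSA, pH 7.5 Tris buffer. NADPH fluorescence (340/450 nm) read at 0 and 15 min.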

[3] = target: Phospholipid hydroperoxide glutathione peroxidase GPX4 (Homo sapiens) (UniProt P36969); test: Primary qHTS Assay for Inhibitors of Recombinant Selenoprotein Glutathione Peroxidase 4 (GPX4) (AID 1845192); further: nearly all actives have a fitted effect of over 65% in size
Outline: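 GR-coupled assay: recombinant GPX4 preincubated 30 min with compound at room temperature; final 200 nM GPX4, 1 mM GSH, 0.5 mM cumene hydroperoxide, 0.5 mM NADPH, 100 nM GR, 0.01% BSA, pH 7.5 Tris. NADPH fluorescence (340/450 nm) read at 0 and 15 min.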

[4] = target: Luciferin 4-monooxygenase (Photinus pyralis) (UniProt P08659); test: Primary firefly luciferase (FLuc) qHTS assay for identification of artifact compounds. (AID 1845220); further: nearly all actives have a fitted effect of over 60% in size
Outline: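 Enzymatic FLuc inhibition assay: compounds pre-exposed to luciferin/ATP (10 uM each) for 15 min, then purified P. pyralis enzyme at 10 nM added. Read-out: luminescence at 5 min.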

[5] = Primary fluorescence-based thiol-reactive (MSTI) qHTS assay for identification of artifact compounds. (AID 1845221); further: nearly all actives have a fitted effect of over 65% in size; further: potency means the concentration at half of the fitted maximal effect;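 on activity change, negative = thiol reactive: thiol-reactive compounds lower the probe fluorescence signal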
Outline: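 Compounds were incubated 1 h at room temperature in the dark with the MSTI probe (4 uM) in PBS pH 7.4, 2% DMSO. Signals were normalized between Acetyl-MSTI and MSTI.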

[6] = target: Catechol O-methyltransferase (Homo sapiens) (UniProt P21964); test: Confirmatory Screen for Target Class Profiling of Small Molecule Inhibitors of Methyltransferases (AID 1745852; calls by dose curve; further: potency means the concentration at half of the fitted maximal effect); details: MTase-Glo luminescence, SAH detection, recombinant enzyme; measured here: COMT max response; stronger effect = lower value
[7] = target: Guanidinoacetate N-methyltransferase (Homo sapiens) (UniProt Q14353); test: as above; details: MTase-Glo luminescence, SAH detection, recombinant enzyme; activity change, negative = inhibition: at 57.3 µM (top of the series) unless noted
[8] = target: Nicotinamide N-methyltransferase (Homo sapiens) (UniProt P40261); test: as above; details: MTase-Glo luminescence, SAH detection, recombinant enzyme; measured here: NNMT max response; stronger effect = lower value
[9] = target: Phenylethanolamine N-methyltransferase (Homo sapiens) (UniProt P11086); test: as above; details: MTase-Glo luminescence, SAH detection, recombinant enzyme; measured here: PNMT max response; stronger effect = lower value
[10] = NCATS anti-infectives library activity on the primary C. elegans qHTS viability assay (AID 1745855; calls by dose curve; further: potency means the concentration at half of the fitted maximal effect); details: C. elegans worm area imaging, day 7
Outline: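 Viability is taken from GFP fluorescence of PE254-GFP-FLuc C. elegans imaged by laser cytometry over 7 days. Ten L1 worms per well grow at 21 °C on TOP10 E. coli capsules with titrated compound; levamisole marks toxicity.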

Chain of Catechol O-methyltransferase (Homo sapiens) (P21964 whole entry, looked up): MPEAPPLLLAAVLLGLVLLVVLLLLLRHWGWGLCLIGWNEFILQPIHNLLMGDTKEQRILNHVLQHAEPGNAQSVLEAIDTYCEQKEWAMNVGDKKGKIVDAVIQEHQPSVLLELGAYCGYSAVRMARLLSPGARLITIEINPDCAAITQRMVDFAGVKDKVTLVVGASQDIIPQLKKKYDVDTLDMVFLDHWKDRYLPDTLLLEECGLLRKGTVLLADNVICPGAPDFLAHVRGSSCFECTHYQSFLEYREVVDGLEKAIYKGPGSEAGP
Chain of Glutathione peroxidase 1 (Homo sapiens) (P07203 whole entry, looked up): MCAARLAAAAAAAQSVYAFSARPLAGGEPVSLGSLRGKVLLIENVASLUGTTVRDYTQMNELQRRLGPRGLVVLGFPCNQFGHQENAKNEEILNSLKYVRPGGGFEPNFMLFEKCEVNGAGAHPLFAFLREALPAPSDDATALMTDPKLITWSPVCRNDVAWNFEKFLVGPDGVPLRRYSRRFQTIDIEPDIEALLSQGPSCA
Chain of Phenylethanolamine N-methyltransferase (Homo sapiens) (P11086 whole entry, looked up): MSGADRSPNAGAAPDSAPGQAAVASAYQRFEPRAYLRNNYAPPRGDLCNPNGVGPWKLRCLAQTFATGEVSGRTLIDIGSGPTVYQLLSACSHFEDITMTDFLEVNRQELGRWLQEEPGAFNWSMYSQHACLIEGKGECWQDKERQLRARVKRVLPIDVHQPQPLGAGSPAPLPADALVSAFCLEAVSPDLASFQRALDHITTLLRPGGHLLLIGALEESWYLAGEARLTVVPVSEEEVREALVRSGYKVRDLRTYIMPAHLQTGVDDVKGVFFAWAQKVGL
Chain of Nicotinamide N-methyltransferase (Homo sapiens) (P40261 whole entry, looked up): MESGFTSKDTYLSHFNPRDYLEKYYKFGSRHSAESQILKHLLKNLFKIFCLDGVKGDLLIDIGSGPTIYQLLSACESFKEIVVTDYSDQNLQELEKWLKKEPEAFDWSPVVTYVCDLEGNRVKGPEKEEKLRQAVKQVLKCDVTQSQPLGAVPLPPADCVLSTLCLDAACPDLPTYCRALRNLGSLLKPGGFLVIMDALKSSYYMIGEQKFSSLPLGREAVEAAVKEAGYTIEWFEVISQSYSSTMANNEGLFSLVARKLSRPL
Chain of Phospholipid hydroperoxide glutathione peroxidase GPX4 (Homo sapiens) (P36969 whole entry, looked up): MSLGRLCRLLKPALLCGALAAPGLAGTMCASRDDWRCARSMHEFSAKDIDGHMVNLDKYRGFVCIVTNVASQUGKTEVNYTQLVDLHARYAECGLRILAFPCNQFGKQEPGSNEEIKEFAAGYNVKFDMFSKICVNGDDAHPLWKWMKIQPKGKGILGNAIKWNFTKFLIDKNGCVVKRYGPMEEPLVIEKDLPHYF

Row | Compound | outcome [1] | Potency [2] | Potency [3] | Potency [4] | Potency [5] | activity [6] [%] | activity change, negative = inhibition [7] | activity [8] [%] | activity [9] [%] | activity change, negative = thiol reactive [5] | Potency [10] | Potency [7]
1 | CCCC(C(=O)O)c1c(C)nc2ccc(Cl)cc2c1-c1ccccc1 (centres undefined) | inactive | inactive | inactive | inactive | inactive |  |  |  |  |  |  | 
2 | COc1c2cc(c(O[C@@H]3O[C@H](CO)[C@@H](O)[C@H](O)[C@H]3O)c1OC)CCCCC(O)CCc1ccc(O)c-2c1 (some centres undefined) |  | inactive | inactive | inactive | 6.53 µM (active) | -87.3 | -7.96% [at 29.8 µM] | -5.32 | -8.72 |  |  | 
3 | O=C(O)c1cccc(CN2C(=O)/C(=C(\c3ccccc3)c3ccc(Cl)cc3)c3ccccc32)c1 |  |  |  | inactive |  | -6.02 | -1.74% | -41.9 | -8.16 |  |  | 
4 | OCC1=C[C@@H](O)[C@@H]2C=CO[C@@H](O[C@@H]3O[C@H](CO)[C@@H](O)[C@H](O)[C@H]3O)[C@H]12 | inactive | inactive | inactive | inactive |  |  |  |  |  |  |  | 
5 | COC(=O)C1=CO[C@@H](O[C@@H]2O[C@H](CO)[C@@H](O)[C@H](O)[C@H]2O)[C@@H]2C(CO)=CC[C@H]12 | inactive | inactive | inactive | inactive | inactive |  |  |  |  |  |  | 
6 | CC1OC(OC2C(OC(=O)[C@]34CCC(C)(C)C[C@H]3C3=CCC5[C@@]6(C)CC[C@H](OC7OC(C(=O)O)C(O)C(O)C7O)C(C)(C)C6CC[C@@]5(C)[C@]3(C)CC4O)OC(CO)C2O)C(O)C(O)C1OC1OCC(O)C(O)C1O (some centres undefined) |  | inactive | inactive |  |  | -87.7 | 0% [at 19.1 µM] | -6.05 | -8.02 | 111% [at 11.5 µM] (inactive) |  | 
7 | O=c1[nH]ccc2nc(-c3ccc(CN4CCC(c5nc(-c6ccccn6)n[nH]5)CC4)cc3)c(-c3ccccc3)cc12 |  | inactive | inactive | inactive | inactive | -10.1 | -7.59% | -47.8 | -18 |  |  | 
8 | COc1cnc(-c2ccc(Cn3c(CC(C)(C)C(=O)O)c(SC(C)(C)C)c4cc(OC[C@@H]5Cc6ccccc6N5C(C)=O)ccc43)cc2)nc1 |  | inactive | inactive | inactive | inactive | -6.21 | -3.63% | -11.1 | -8.45 |  |  | 
9 | Cc1noc2c1-c1ccccc1C(c1ccc(Cl)cc1)=N[C@H]2CC(N)=O | inactive | inactive | inactive | inactive | inactive |  |  |  |  |  | 5.15 µM (active) | 
10 | NCCCCN(Cc1nc2ccccc2[nH]1)[C@H]1CCCc2cccnc21 | inactive | inactive | inactive | inactive | inactive |  |  |  |  |  |  | 
11 | CCCCOc1nc(N)c2c(n1)N(Cc1cccc(CN3CCCC3)c1)CC(=O)N2 | inactive | inactive | inactive | inactive |  |  |  |  |  |  |  | 
12 | C/C(=C\CC/C(C)=C/CC[C@]1(C)CCc2cc(O)cc(C)c2O1)CC/C=C(\C)C(=O)O |  | inactive | inactive |  | 4.62 µM (active) | -20.5 | 0% [at 29.8 µM] | -14.3 | -0.0782 |  |  | 
13 | COc1cccc2c1c(O)c(C(=O)N(C)c1ccc(C(F)(F)F)cc1)c(=O)n2C | inactive | inactive | inactive | inactive | inactive |  |  |  |  |  |  | 
14 | Fc1ccccc1-c1nc2ccn(Cc3ccc(-c4ccc(C(F)(F)F)cc4C(F)(F)F)nn3)cc-2n1 | inactive | inactive | inactive | inactive | inactive |  |  |  |  |  |  | 
15 | CSC(=O)OCC1=C[C@@H]2OC(=O)C3=CO[C@@H](O[C@@H]4O[C@H](CO)[C@@H](O)[C@H](O)[C@H]4O)[C@H]1[C@@H]32 |  | inactive | inactive |  | 6.53 µM (active) | -58.6 | -9.29% [at 29.8 µM] | -7.9 | -7.61 |  |  | 
16 | O=C(O)CC1CCC(c2ccc(-c3ccc(Nc4ccc(C(F)(F)F)nc4)cn3)cc2)CC1 (centres undefined) |  | inactive | inactive | inactive | inactive | -2.38 | 0.046% | -13.8 | -3.22 |  |  | 
17 | COc1cnc(-n2cnc(C)n2)c2[nH]cc(C(=O)C(=O)N3CCN(C(=O)c4ccccc4)CC3)c12 | inactive | inactive | inactive | inactive | inactive |  |  |  |  |  |  | 
18 | O=C(/C=C/c1ccccc1)OC[C@H]1O[C@@H](OC(=O)c2cc(O)c(O)c(O)c2)[C@H](O)[C@@H](O)[C@@H]1O |  | inactive | inactive | inactive | 0.327 µM (active) | -76.6 | -1.37% [at 29.8 µM] | -4.41 | -0.813 |  |  | 
19 | N#Cc1cccc(-c2c[nH]c3ncnc(N4CCOCC4)c23)c1 |  | inactive | inactive | inactive | inactive | -74.9 |  | -64.5 | -72.3 |  |  | 24.1 µM (active)
20 | Cc1cc(OCCN2CCOCC2)nn1-c1ccc2ccccc2c1 | inactive | inactive | inactive | inactive | inactive |  |  |  |  |  |  | 
21 | CC(C)=C1CC2C(CCC2(C)O)C(C)(O)CC1=O (centres undefined) |  | inactive | inactive | inactive | 23.8 µM (active) | -78.9 | 0% | 3.19 | 3.52 |  |  | 
22 | O=C(O)CC(CCc1ccccc1)OC1OC(CO)C(O)C(O)C1O (centres undefined) |  | inactive | inactive | inactive | 5.21 µM (active) | -76.5 | -3.69% | -1.93 | -2.51 |  |  | 
